Assay [1] can be described thus: yeast TOR pathway RPL19A-GFP modulators, primary screen, cell-based, S. cerevisiae, multiplex flow cytometry (AID 1862; in the data active means percent of DMSO control GFP below about 86%;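 further: lower values mimic rapamycin by blocking the RPL19A rise seen in DMSO cells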). The conditions noted are these: S. cerevisiae RPL19A-GFP strain, flow cytometry fluorescence, 3 h; at 10 µM; stronger effect = lower value. A general note: In flow cytometry, cells or beads pass a laser one at a time.
A short description of assay [2]: modulators of CIT2-GFP expression in yeast, primary screen, S. cerevisiae, GFP fusion, multiplex flow cytometry (AID 1870;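 active means percent response above a set limit, the screen-wide mean plus 3 SD, cut at about 130% in these data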;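 further: barcoded CIT2-GFP strain pooled with four other GFP strains with rapamycin as positive control; median GFP fluorescence per well over plate mean of DMSO wells so 100% = DMSO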). The following applies: 3 h, at 10 µM, stronger effect = higher value.
Assay [3] is described as follows: modulators of LAP4-GFP expression in yeast, primary screen, S. cerevisiae, multiplex flow cytometry (AID 1873;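 active means GFP signal, as percent of the solvent control, above the screen mean plus 3 SD, about 149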). The following applies: 3 h, at 10 µM, stronger effect = higher value.
Assay [4] is described as follows: inhibitors of CD8+ T cell-vesicle binding, pilot screen, LFA-1/ICAM-1 modulator project, MLPCN validation set, flow cytometry (AID 2523;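 active means response below a set limit, under 55% cells CD8-positive and vesicle-bound, and CD8 cells' 90th-percentile brightness under 279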;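 on vesicle binding response: mean PE anti-B7-1 fluorescence of CD8+ cells relative to row control; 100% = QL9-loaded vesicles with DMSO vehicle in the same plate row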). The conditions noted are these: 2C mouse CD8+ T cells, at 7 µM, stronger effect = lower value; double positive events: measured here: CD8+/vesicle+ event percentage.
In assay [5] the target is Integrin beta-1 (Homo sapiens) + Integrin alpha-4 (Homo sapiens) (UniProt P13612+P05556). The assay can be described thus: inhibition of HUTS-21 binding to VLA-4, pilot screen, VLA-4 allosteric modulator project, U937 cells, HUTS-21 mAb, flow cytometry, validation set (AID 2674;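 active means inhibition above 50%, about 3 SD of the validation set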;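 further: antibody binding induced by the VLA-4 ligand LDV present at three times its Kd; 0% = LDV ligand with antibody and no compound and 100% = antibody without LDV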). The conditions noted are these: HUTS-21 LIBS mAb binding, at 6.7 µM, stronger effect = higher value.
Assay [6] in a line: superoxide lowering in aged yeast cells, pilot screen, validation compound set (AID 2706;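 active means superoxide response below 65% of plate, a cut near 3 SD across the whole screen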;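 further: yeast exposed to compound for one week at 30 degrees C before staining; 100% = mean of all compound wells on the same plate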). The following applies: S. cerevisiae aging, superoxide DHE fluorescence; at 10 µM; stronger effect = lower value.
Assay [7] addresses Beta-adrenergic receptor kinase 1 (Homo sapiens) (UniProt P25098). The assay can be described thus: GRK2 binders displacing RNA aptamer, biochemical, validation, human GRK2, bead flow cytometry (AID 488806;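 active means aptamer binding inhibition above 30%, about 3 SD of noise from non-fluorescent compounds; inactive means inhibition at or below 30%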). The following applies: bead-bound GRK2, FAM-aptamer displacement, at 10 µM, stronger effect = higher value.
Assay [8] addresses AP-2 complex subunit beta (Homo sapiens) (UniProt P63010). Nature of the assay: inhibitors of arrestin peptide binding to AP2, pilot screen, biochemical, validation set, GST-AP2 beads, flow cytometry (AID 504541;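 active means inhibition above 54%, about 3 SD of non-fluorescent compounds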;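 further: AP2 carries R879A mutation and is captured from E. coli lysate; bead-bound FITC arrestin peptide fluorescence measuring arrestin peptide binding to AP2; 0% = DMSO wells and 100% = excess unlabeled arrestin peptide control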). The following applies: FITC arrestin peptide, at 10 µM, stronger effect = higher value.
Assay [9] can be described thus: yeast V-ATPase proton transport modulators, S. cerevisiae, pHLuorin, HTS validation (AID 504600; in the data active means response above about 15%;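 further: plate controls were DMSO for no effect and reference compound for full effect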). The conditions noted are these: S. cerevisiae pHLuorin cytosolic pH, at 10 µM, stronger effect = higher value.
The subject of assay [10] is anti-desmoglein-3 scFv antibody binding to human DSG3. The assay can be described thus: inhibitors of anti-DSG3 scFv binding to DSG3, pilot screen, biochemical, validation compound set, bead-based, flow cytometry (AID 588368;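 active means binding below the plate cutoff, the plate median minus 3 SD, with a reading above zero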;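 further: signal is the median channel fluorescence of bead-bound GFP antibody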). The following applies: Protein G beads, DSG3-Fc, scFv-GFP binding, at 10 µM, stronger effect = lower value.
Assay [11] relates to Botulinum neurotoxin type F light chain protease (Clostridium botulinum). Nature of the assay: Botulinum neurotoxin type F light chain protease inhibition, multiplex microsphere flow cytometry, validation set (AID 588459). The following applies: multiplex microsphere protease substrate cleavage assay, at 10 µM, stronger effect = higher value.
The target of assay [12] is Botulinum neurotoxin type A (Clostridium botulinum) (UniProt P0DPI0). The assay can be described thus: BoNT/A light chain protease inhibitors, biochemical, multiplex microsphere flow cytometry, validation set (AID 588460). The following applies: at 10 µM, stronger effect = higher value.
The target of assay [13] is Lethal factor (Bacillus anthracis) (UniProt P15917). Nature of the assay: Lethal factor protease inhibitors, Bacillus anthracis, multiplex microsphere cleavage assay, validation set (AID 588461). The following applies: flow cytometry, at 10 µM, stronger effect = higher value.
The nature of assay [14]: inhibitors of fungal efflux pumps CDR1, CDR2, MDR1, pilot screen, validation compound set, multiplex, phenotypic (AID 588506;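 active means efflux inhibition above 0.42, the validation set average plus 4 SD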;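 further: Nile Red retained in cells so higher fluorescence means more efflux inhibition; 0 = negative control wells and 1 = enniatin B 25 µM full block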). The following applies: S. cerevisiae pump-expressing triplex, Nile Red efflux flow cytometry; at 10 µM; stronger effect = higher value.
Assay [15] addresses ATP-binding cassette sub-family B member 6 (Homo sapiens) (UniProt Q9NP58). The assay can be described thus: ABCB6 transporter inhibitors, pilot screen, K562-ABCB6 cells, flow cytometry, validation set (AID 588550;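 active means inhibition above the screen-wide mean plus 3 SD, about 51%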;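 further: 0% = DMSO wells and 100% = benzethonium chloride 70 µM positive control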). The conditions noted are these: K562-ABCB6 porphyrin accumulation, 1 h, at 10 µM, stronger effect = higher value.
Assay [16] is described as follows: promoters of myeloid differentiation in arrested cells, primary screen, cell-based, GFP/MAC1 double positive, flow cytometry, validation set (AID 588685;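 active means differentiation response of at least 50%, scaled between solvent and reference control, from cells with both markers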;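 further: compound exposure lasts four days before antibody staining and flow analysis; 0% = DMSO wells and 100% = 5 µM fulvestrant positive control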). The following applies: ER-HoxA9 marrow cells, stronger effect = higher value.
For assay [17], the target named is Beta-2 adrenergic receptor (Homo sapiens) (UniProt P07550). The assay can be described thus: beta2AR agonists driving receptor internalization, pilot screen, cell-based, FAP fluorogen, flow cytometry, validation set (AID 504459;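 active means percent response above 42, roughly 3 SD of non-fluorescent test compounds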;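 further: agonist-driven loss of surface beta2AR via internalization measured by FAP dye flow cytometry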). The conditions noted are these: Am2.2-beta2AR cells, FAP surface receptor flow cytometry; at 10 µM; stronger effect = higher value.

Molecules are shown by their SMILES. Records with an inconclusive call do not appear. Activity calls are given as the source filed them. Unless noted, how the calls were made is not given here.

Botulinum neurotoxin type A (Clostridium botulinum), sequence (P0DPI0 whole entry, looked up): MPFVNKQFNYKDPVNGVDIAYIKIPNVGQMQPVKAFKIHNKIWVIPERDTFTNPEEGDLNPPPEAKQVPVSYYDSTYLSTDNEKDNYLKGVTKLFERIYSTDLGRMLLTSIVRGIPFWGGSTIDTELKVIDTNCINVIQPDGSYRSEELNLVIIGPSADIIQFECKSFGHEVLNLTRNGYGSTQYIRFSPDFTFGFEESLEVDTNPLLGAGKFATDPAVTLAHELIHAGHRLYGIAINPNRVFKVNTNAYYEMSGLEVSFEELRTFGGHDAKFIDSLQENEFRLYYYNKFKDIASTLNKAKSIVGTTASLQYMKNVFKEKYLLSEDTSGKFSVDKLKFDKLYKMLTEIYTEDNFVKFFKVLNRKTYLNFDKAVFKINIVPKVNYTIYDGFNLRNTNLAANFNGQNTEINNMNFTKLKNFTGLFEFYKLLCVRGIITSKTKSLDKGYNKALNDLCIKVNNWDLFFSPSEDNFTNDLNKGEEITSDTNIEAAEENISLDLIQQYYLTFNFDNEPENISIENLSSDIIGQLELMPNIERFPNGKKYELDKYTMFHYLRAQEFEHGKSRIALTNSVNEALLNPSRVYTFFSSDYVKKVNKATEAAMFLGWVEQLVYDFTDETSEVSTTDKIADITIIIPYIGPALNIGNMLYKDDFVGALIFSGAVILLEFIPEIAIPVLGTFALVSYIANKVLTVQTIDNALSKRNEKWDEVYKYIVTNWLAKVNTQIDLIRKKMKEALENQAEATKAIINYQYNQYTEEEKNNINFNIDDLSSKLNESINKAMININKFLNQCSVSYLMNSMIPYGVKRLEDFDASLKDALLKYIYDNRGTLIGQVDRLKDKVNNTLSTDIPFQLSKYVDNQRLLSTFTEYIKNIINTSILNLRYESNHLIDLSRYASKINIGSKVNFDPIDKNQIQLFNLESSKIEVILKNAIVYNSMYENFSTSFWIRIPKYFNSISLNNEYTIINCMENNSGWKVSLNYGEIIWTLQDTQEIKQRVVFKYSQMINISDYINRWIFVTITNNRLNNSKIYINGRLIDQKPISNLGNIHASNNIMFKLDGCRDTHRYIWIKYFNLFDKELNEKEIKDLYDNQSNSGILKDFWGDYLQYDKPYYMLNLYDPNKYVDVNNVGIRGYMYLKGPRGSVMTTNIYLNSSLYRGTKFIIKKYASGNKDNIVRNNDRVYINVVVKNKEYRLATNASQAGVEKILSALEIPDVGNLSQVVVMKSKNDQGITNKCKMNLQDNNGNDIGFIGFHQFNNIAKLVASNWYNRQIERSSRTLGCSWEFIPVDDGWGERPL
AP-2 complex subunit beta (Homo sapiens), sequence (P63010 whole entry, looked up, one chain of several): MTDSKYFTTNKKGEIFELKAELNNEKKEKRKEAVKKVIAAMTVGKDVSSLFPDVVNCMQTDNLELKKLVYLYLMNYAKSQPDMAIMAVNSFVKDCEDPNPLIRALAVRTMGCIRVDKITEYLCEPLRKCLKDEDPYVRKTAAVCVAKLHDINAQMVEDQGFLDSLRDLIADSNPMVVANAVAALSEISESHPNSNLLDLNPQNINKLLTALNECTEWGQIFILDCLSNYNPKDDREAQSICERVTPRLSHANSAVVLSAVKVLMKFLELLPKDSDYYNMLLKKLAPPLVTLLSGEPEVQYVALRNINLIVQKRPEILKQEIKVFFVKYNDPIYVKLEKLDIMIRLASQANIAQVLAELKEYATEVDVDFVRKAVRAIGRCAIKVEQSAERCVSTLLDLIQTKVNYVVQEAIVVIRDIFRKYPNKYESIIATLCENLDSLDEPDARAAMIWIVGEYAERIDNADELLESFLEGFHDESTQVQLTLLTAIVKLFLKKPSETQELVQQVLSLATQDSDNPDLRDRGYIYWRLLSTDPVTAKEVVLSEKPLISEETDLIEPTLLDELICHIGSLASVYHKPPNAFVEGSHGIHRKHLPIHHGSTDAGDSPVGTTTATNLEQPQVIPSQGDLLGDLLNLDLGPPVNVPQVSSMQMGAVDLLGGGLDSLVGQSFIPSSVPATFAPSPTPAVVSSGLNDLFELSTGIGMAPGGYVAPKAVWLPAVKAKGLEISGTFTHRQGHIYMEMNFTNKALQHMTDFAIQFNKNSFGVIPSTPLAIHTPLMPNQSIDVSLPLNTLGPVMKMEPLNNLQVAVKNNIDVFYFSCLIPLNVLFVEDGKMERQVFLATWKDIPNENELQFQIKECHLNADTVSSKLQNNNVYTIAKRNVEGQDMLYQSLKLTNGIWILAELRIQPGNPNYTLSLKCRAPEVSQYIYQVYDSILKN
ATP-binding cassette sub-family B member 6 (Homo sapiens), sequence (Q9NP58 whole entry, looked up): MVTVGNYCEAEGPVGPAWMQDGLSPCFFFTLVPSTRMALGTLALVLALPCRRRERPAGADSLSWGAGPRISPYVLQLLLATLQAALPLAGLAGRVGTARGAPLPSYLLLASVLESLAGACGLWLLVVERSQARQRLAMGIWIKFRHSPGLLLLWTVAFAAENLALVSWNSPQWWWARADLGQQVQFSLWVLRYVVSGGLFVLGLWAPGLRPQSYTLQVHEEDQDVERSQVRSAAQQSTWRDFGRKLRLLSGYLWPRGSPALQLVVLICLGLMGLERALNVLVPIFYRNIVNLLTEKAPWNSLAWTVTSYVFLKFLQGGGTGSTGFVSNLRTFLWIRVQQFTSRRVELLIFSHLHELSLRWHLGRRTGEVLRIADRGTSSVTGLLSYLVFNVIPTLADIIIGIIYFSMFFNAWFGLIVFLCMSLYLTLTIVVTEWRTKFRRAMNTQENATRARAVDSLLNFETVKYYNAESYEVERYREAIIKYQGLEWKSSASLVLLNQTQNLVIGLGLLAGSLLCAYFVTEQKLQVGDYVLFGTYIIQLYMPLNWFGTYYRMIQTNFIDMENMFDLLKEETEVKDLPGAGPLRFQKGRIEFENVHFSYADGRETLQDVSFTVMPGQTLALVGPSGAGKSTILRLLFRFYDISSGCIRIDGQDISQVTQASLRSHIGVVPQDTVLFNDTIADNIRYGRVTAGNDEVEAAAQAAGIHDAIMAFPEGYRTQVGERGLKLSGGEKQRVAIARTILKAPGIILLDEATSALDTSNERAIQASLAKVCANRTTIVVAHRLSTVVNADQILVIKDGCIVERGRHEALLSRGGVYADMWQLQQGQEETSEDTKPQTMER
Beta-adrenergic receptor kinase 1 (Homo sapiens), sequence (P25098 whole entry, looked up): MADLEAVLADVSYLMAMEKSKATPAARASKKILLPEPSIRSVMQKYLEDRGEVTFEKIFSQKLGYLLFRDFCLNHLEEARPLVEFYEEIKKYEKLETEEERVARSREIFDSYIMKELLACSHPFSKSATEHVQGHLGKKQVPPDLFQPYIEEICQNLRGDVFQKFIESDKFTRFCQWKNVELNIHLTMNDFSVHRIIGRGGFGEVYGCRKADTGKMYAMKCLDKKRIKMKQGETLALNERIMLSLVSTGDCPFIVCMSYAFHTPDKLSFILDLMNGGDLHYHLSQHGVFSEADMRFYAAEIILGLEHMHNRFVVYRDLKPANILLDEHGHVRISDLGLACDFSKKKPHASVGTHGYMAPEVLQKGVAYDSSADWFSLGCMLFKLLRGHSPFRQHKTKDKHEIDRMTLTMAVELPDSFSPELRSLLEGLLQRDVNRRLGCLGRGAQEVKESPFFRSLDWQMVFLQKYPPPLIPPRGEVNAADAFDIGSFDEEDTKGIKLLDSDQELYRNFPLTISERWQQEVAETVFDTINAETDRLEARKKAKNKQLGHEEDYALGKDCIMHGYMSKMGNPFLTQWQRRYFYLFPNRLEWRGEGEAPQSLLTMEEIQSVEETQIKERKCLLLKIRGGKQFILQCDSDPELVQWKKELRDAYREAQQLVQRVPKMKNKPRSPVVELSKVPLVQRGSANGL
Lethal factor (Bacillus anthracis), sequence (P15917 whole entry, looked up): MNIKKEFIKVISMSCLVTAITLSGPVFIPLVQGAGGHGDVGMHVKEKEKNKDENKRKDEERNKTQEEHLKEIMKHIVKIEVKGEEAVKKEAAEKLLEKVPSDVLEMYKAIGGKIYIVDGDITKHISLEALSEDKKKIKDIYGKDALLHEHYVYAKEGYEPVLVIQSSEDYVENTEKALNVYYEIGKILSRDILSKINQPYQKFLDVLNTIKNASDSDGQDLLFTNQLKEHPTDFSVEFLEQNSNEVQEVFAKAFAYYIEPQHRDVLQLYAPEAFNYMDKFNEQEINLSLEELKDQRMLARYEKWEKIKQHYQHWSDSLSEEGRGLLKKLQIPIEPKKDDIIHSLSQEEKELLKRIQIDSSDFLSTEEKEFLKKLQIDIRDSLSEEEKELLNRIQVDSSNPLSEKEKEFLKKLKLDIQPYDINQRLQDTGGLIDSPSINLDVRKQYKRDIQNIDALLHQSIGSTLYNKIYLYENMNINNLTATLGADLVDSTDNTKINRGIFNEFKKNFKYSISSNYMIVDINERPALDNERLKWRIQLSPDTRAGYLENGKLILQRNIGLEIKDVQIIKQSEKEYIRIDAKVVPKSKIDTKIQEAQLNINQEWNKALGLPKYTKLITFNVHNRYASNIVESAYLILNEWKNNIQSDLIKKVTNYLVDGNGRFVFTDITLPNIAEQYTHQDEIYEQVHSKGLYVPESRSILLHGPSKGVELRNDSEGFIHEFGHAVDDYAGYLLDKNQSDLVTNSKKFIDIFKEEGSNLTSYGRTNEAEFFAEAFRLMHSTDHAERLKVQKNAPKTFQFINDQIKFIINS
Beta-2 adrenergic receptor (Homo sapiens), sequence (P07550 whole entry, looked up): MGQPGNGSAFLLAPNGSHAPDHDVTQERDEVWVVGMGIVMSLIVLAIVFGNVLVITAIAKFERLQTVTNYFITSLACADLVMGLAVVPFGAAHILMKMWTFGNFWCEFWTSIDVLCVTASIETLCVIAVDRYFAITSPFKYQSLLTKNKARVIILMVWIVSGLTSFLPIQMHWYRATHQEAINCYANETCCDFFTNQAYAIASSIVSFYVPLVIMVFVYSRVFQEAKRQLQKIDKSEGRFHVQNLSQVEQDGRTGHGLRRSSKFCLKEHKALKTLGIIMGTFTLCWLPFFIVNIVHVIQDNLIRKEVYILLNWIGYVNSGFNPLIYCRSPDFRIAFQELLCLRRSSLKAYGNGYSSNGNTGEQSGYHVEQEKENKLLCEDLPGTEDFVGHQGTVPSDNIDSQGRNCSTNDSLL

In the case of `CC(=O)[C@H]1CC[C@H]2[C@@H]3CC[C@H]4C[C@H](O)CC[C@]4(C)[C@H]3C(=O)C[C@]12C`, in assay [1], the percent of DMSO control GFP was 100% (inactive). Moreover, the percent response of DMSO control in [2] is 92% (inactive). The GFP response vs DMSO in [3] is 106% (inactive). In assay [4], this compound displayed a double positive events of 60.9%. Further, the vesicle binding response in assay [4] was 146% (inactive). Moreover, the inhibition (in general, the change of the read-out against control, counted positive when it falls) in assay [5] is 6.29% (inactive); in assay [8], 42.5% (inactive); in [11], 0.8% (inactive); in [12], 2.5% (inactive); in [13], -1.9% (inactive); in assay [15] it was 5% (inactive). Moreover, the superoxide response (% of plate) in assay [6] is 110% (inactive). Also, the aptamer binding inhibition in assay [7] is 3% (inactive). Besides, the response in [9] is -11.1% (inactive). Moreover, the binding (% of control) in assay [10] was 99.5% (inactive). Moreover, the efflux inhibition (fraction of control) in assay [14] was 0.14 (inactive). Further, in assay [16], the differentiation response is 46.6% (inactive).

Regarding `O=C(CCCN1CCC2(CC1)C(=O)NCN2c1ccccc1)c1ccc(F)cc1`, the percent of DMSO control GFP in assay [1] was 98.9% (inactive). Besides, the percent response of DMSO control in assay [2] is 102% (inactive). Besides, the GFP response vs DMSO in [3] is 110% (inactive). In [4], the double positive events is 62.6%. The vesicle binding response in assay [4] was 187% (inactive). Further, the inhibition in assay [5] was 8.25% (inactive); in [8], -9.7% (inactive); in [13] it was 0.5% (inactive); in assay [15] it was -1% (inactive). Further, the superoxide response (% of plate) in assay [6] is 85.3% (inactive). The aptamer binding inhibition in assay [7] is -1% (inactive). Moreover, the figures for the response in assay [17] and in [9] were -35.8% (inactive) and 1.45% (inactive), respectively. Moreover, the binding (% of control) in assay [10] is 103% (inactive). The efflux inhibition (fraction of control) in [14] was 0.12 (inactive). Further, the differentiation response in assay [16] is 3.88% (inactive).

On to `Cc1ccc2c(c1)C1CN(C)CCC1N2C(=O)Nc1cccc(Cl)c1` (centres undefined), for which the percent of DMSO control GFP in assay [1] is 99.5% (inactive). Also, the percent response of DMSO control in assay [2] is 109% (inactive). Moreover, the GFP response vs DMSO in assay [3] is 95.4% (inactive). The compound also gave a double positive events in assay [4] of 56.9%. Further, the vesicle binding response in [4] was 242% (inactive). Besides, the inhibition in assay [5] is 30.5% (inactive); in assay [8], 27.7% (inactive); in assay [11] it was -0.9% (inactive); in [12] it was -0.1% (inactive); in assay [13] it was 0% (inactive); in assay [15], 4% (inactive). For the same compound, in [6], the superoxide response (% of plate) is 93.4% (inactive). Moreover, the aptamer binding inhibition in assay [7] is -3% (inactive). Besides, the response in [9] is -6.89% (inactive). Also, the binding (% of control) in assay [10] is 102% (inactive). The efflux inhibition (fraction of control) in assay [14] was -0.09 (inactive). Further, the differentiation response in assay [16] was -18% (inactive).

As for `Cc1cccc(C)c1NC1=NCCCS1`, in assay [1], the percent of DMSO control GFP was 94.7% (inactive). Further, in assay [2], the percent response of DMSO control is 94.9% (inactive). In addition, in assay [3], the GFP response vs DMSO was 91.3% (inactive). This compound also returned a double positive events in assay [4] of 62.8%. Besides, the vesicle binding response in assay [4] was 180% (inactive). Besides, the inhibition in [5] was 13.8% (inactive); in assay [8] it was 15.3% (inactive); in [11], -2.3% (inactive); in assay [12], -0.6% (inactive); in assay [13], 1.9% (inactive); in assay [15], 5% (inactive). Besides, in assay [6], the superoxide response (% of plate) was 97.2% (inactive). For the same compound, the aptamer binding inhibition in assay [7] is 2% (inactive). For the same compound, the response in assay [9] was 1.52% (inactive). Besides, the binding (% of control) in [10] was 102% (inactive). Moreover, the efflux inhibition (fraction of control) in assay [14] was 0.18 (inactive). Moreover, the differentiation response in [16] was -9.89% (inactive).

For the compound `CCN(CC)C(=O)N[C@H]1C[C@@H]2c3cccc4[nH]cc(c34)C[C@H]2N(C)C1`, the percent of DMSO control GFP in [1] is 101% (inactive). Moreover, the percent response of DMSO control in [2] is 101% (inactive). Besides, the GFP response vs DMSO in assay [3] is 94% (inactive). Besides, the double positive events in assay [4] was found to be 62.5%. Also, in assay [4], the vesicle binding response is 197% (inactive). Also, the inhibition in assay [5] was -11.9% (inactive); in assay [8], 28.7% (inactive); in [11], -2.6% (inactive); in [12], -1.3% (inactive); in [13] it was -36% (inactive); in assay [15] it was -252% (inactive). Also, the aptamer binding inhibition in assay [7] was -2% (inactive). The response in [17] is -25% (inactive); in [9], -1.97% (inactive). The binding (% of control) in assay [10] was 101% (inactive). Moreover, the efflux inhibition (fraction of control) in assay [14] is 0.36 (inactive). The differentiation response in assay [16] is 21.8% (inactive).
